Among all 1,400 compounds or so, about 560 (40%) were called active.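 Rule for the calls: active = mean inhibition over duplicate tests at 10 µM above 50%; inactive = the rest.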 The set was probably picked from earlier hits. Some of the results follow.
experiment: ASC/caspase-1 reporter retest in S. cerevisiae at one dose, specificity check for NALP1 project (AID 488857); conditions: S. cerevisiae ASC/Caspase-1, beta-galactosidase luminescence, 24 h; at 10 µM; active compounds read high

| SMILES | inhibition |
| --- | --- |
| Cn1cccc1/C=N/N1CCN(Cc2ccc(Cl)cc2)CC1 | 51.9% (active) |
| CNC(=O)C(NC(=O)c1ccccc1)=C(C)C | 38.2% (inactive) |
| CCCCCCOc1ccc(/C(C)=N/NC2=NCCN2)cc1 | 80.3% (active) |
| Cc1c(-c2ccccc2)[n+](=O)c2c(n1[O-])CCC2 | -7.75% (inactive) |
| CCCNCC1COc2ccccc2O1 (configuration not stated) | 37.9% (inactive) |
| CC1CCN(c2nc(NCc3ccco3)nc(N)c2[N+](=O)[O-])CC1 | 73% (active) |
| Clc1ccc(Cn2c(/C=C/c3ccco3)nc3ccccc32)cc1 | 46.5% (inactive) |
| Clc1cccc(OCCN2CCN(CCOc3cccc(Cl)c3)CC2)c1 | 65.6% (active) |
| CC(C)c1ccc(N2C(=O)CC(Sc3ncn[nH]3)C2=O)cc1 (configuration not stated) | 58.9% (active) |
| Cc1ccc(Nc2nc(N)c([N+](=O)[O-])c(NCc3ccco3)n2)cc1C | 60.8% (active) |
| CN1/C(=C\C(=O)Nc2ccc(Cl)cc2)C(C)(C)c2ccccc21 | 41.8% (inactive) |
| CC1=CC(=O)C=C(C)C1=NOS(=O)(=O)c1ccccc1 | 69.7% (active) |
| O=C(CN1CCN(c2ccccc2)CC1)Nc1ccc2c(c1)CCC2 | 21.1% (inactive) |
| CCOC(=O)COc1ccccc1/C=C\[N+](=O)[O-] | 101% (active) |
| CC(/C=N/NC(=O)CCn1nnc2ccccc21)=C\c1ccccc1 | 42.8% (inactive) |
| CCOc1ccc(C2N(c3ccc(F)cc3)C(=O)C3CCCN32)cc1 (configuration not stated) | 26.1% (inactive) |
| O=C(NCCN1C(=O)S/C(=C\c2cccnc2)C1=O)c1cccc(OC(F)F)c1 | 45.1% (inactive) |
| c1ccc(-c2nc3cc4ccccc4cc3[nH]2)nc1 | 84.5% (active) |
| CC(C)C(C)NC(=O)COc1ccc(S(=O)(=O)N2CCOCC2)cc1[N+](=O)[O-] (configuration not stated) | 12.2% (inactive) |
| CC1CCC2C(=O)N(c3ccc(C(=O)Oc4cccc5cccnc45)cc3)C(=O)C2C1 (configuration not stated) | 44.9% (inactive) |
| Cc1ccc2cc3cc(C(=O)NCCCN4CCc5ccccc5C4)oc3nc2c1 | 35% (inactive) |
| N#CC1=C(N)Oc2n[nH]c(-c3cccs3)c2C1C1CCCCC1 (configuration not stated) | 46.4% (inactive) |
| CCn1c(=O)cc(SCC(=O)N2CCN(C3CCCCC3)CC2)c2ccccc21 | 29.9% (inactive) |
| CCOc1ccc(C(=O)Nc2ccc(-c3nc4ccccc4[nH]3)cc2)cc1[N+](=O)[O-] | 39.4% (inactive) |
| C=C1SC(Nc2c(C)cccc2C)=NC12CCCCC2 | 47.3% (inactive) |
| O=C(Nc1ccc(-c2nc3ccccc3s2)cc1)C1=COCCO1 | 55.6% (active) |

| SMILES | inhibition |
| --- | --- |
| CCOc1ccc(NC(=O)/C=C/c2ccccc2)c([N+](=O)[O-])c1 | 29.2% (inactive) |
| CCCc1cc(C(=O)Nc2ccc(F)cc2F)no1 | 46.5% (inactive) |
| COc1ccc(N2CCN(CCNC(=O)Nc3ccc(Cl)cc3)CC2)cc1 | 39.5% (inactive) |
| Brc1cccc(OCCCCN2CCCCC2)c1 | 53.8% (active) |
| Brc1ccc(C=Nc2ccc(Nc3ccccc3)cc2)s1 | 56.1% (active) |
| CS(=O)(=O)N(Cc1ccccc1)c1ccc(C(=O)Nc2ccc3c(c2)OCO3)cc1 | 36% (inactive) |
| Cc1cc(N/N=C/c2ccc(Cl)cc2)nc(NCc2ccccc2)n1 | 78.7% (active) |
| Nc1c(Cl)ncnc1N/N=C/c1ccccn1 | 85.2% (active) |
| CCc1ccc(C(=O)NC(CC(C)C)C(=O)O)cc1 (configuration not stated) | 46.8% (inactive) |
| CCOP(=O)(C1=C(O)C(=O)C(C(C)(C)C)=CC1=O)c1ccccc1 (configuration not stated) | 38.8% (inactive) |
| Cc1cc(C)c(S(=O)(=O)N(CC(=O)O)CC(=O)O)c(C)c1 | 46% (inactive) |
| O=[N+]([O-])c1cc(S(=O)(=O)N2CCCCCC2)ccc1F | 86.2% (active) |
| O=C(N/N=C/c1cc(Cl)ccc1O)c1ccc(Br)cc1 | 54.1% (active) |
| CN(C)c1ccc(N2C(=O)CC(Sc3ccccc3C(=O)O)C2=O)cc1 (configuration not stated) | 59.8% (active) |
| CCCCCOc1ccc(Br)cc1CSC(=N)N | 59% (active) |
| O=C(/C=C/c1ccccc1Cl)c1ccc[nH]1 | 67.8% (active) |
| Cc1cc(C)cc(C(=O)OCC(=O)NCCNC(=O)COC(=O)c2cc(C)cc(C)c2)c1 | 23.8% (inactive) |
| O=C(CCl)NC(=O)NC12CC3CC(CC(C3)C1)C2 | 59.9% (active) |
| O=C1CSC(=S)N1c1cccc(O)c1 | 98.8% (active) |
| CC(C)Oc1ccc(OCCNC2CCCC2)cc1 | 45.6% (inactive) |
| CC(C)COC(=O)Nc1nnc(SCc2ccccc2F)s1 | 47.1% (inactive) |
| CCOC(=O)CCCNC(=O)COC(=O)c1ccc(O)cc1 | 35.5% (inactive) |
| Cc1ccc(OC(=S)Nc2ccc(O)cc2)cc1 | 88.4% (active) |
| Cc1nnc(-c2ccccc2)o1 | 39.7% (inactive) |
| CCOC(=O)c1c(C)[nH]c(C)c1C(=O)COC(=O)c1cc2ccccc2cc1O | 55.5% (active) |
| NS(=O)(=O)c1ccc(NC(=O)COC(=O)c2cn(-c3ccccc3)nc2-c2ccc(F)cc2)cc1 | 33.1% (inactive) |

| SMILES | inhibition |
| --- | --- |
| O=C1C2C(C(=O)N1/N=C/c1cc(Br)cc([N+](=O)[O-])c1O)C1C=CC2C12CC2 (configuration not stated) | 66.2% (active) |
| COc1ccc(-c2cc(-c3cc(OC)ccc3O)[nH]n2)cc1 | 57.5% (active) |
| CNC(=O)c1nnsc1S(=O)(=O)c1ccc(Cl)cc1 | 73% (active) |
| CCCCCCC(=O)N(O)C1CC(=O)N(Cc2ccccc2)C1=O (configuration not stated) | 27.9% (inactive) |
| CC(C)CN=Cc1c(O)c([N+](=O)[O-])cc2oc3c(c12)CCCC3 | 28.2% (inactive) |
| CN1CCN(C(=S)Nc2ccc(Cl)c(Cl)c2)CC1 | 31.7% (inactive) |
| Cc1ccc(Cn2nnnc2CN2CCC(c3nc4ccc(Cl)cc4[nH]3)CC2)cc1 | 31.4% (inactive) |
| CNC(=S)N/N=C/c1cc(Br)cc(Br)c1O | 85.5% (active) |
| CNc1nc(SCc2ccc(C)cc2)nc2c1CCCC2 | 98.4% (active) |
| Cn1c2ccccc2c(=O)c2c(=O)n(C3CCCCCC3)c(C3CCCCC3)nc21 | 53.2% (active) |
| CC1CN(S(=O)(=O)c2ccc(C(=O)Nc3nc(-c4cc5ccccc5o4)cs3)cc2)CC(C)O1 (configuration not stated) | 32.9% (inactive) |
| O=S(=O)(/C=C/c1ccccc1)NC1CCCCCCC1 | 66.8% (active) |
| CCOC(=O)C1=Nc2ccccc2C1=[N+]=[N-] | 46% (inactive) |
| Cc1cc(Nc2ccccc2)nn1C(=O)c1ccccc1 | 58% (active) |
| COC(=O)c1ccc(NC(=O)c2ccccc2N(C)S(=O)(=O)c2ccccc2)cc1 | 55.2% (active) |
| CN(C)c1nc(N)nc(CSc2nnnn2-c2ccc(C(=O)O)cc2)n1 | 18.2% (inactive) |
| O=c1ncn(-c2cccc(F)c2)c2ncccc12 | 35.6% (inactive) |
| COCCNC(=O)CCc1ccc(S(=O)(=O)Nc2ccc(C)cc2)cc1 | 25.9% (inactive) |
| CCC(C)NC(=O)c1cc2cc3ccc(OC)cc3nc2s1 (configuration not stated) | 56.8% (active) |
| c1ccc(Nc2ccccn2)cc1 | 34.5% (inactive) |
| Cc1cccc(OC(=O)c2cn(C)nc2C(F)(F)F)c1C | 50.9% (active) |
| CCCc1[nH]n(-c2nc3ccccc3s2)c(=O)c1C=NCC(C)C | 78% (active) |
| Cc1ccc(C(C[N+](=O)[O-])c2c(C)[nH]n(-c3ccccc3)c2=O)cc1 (configuration not stated) | 82.5% (active) |
| O=C(NCc1ccco1)c1cnn2c1NC(c1ccc(Br)cc1)CC2C(F)(F)F (configuration not stated) | 63.1% (active) |
| CCCCCCCCCCOC(=O)Cn1c(COc2ccc(Cl)cc2)[n+](C)c2ccccc21 | 29.6% (inactive) |
| CC1(C)CC(=O)c2cc(C(=O)O)c(=O)n(-c3ccccc3)c2C1 | 37.4% (inactive) |

| SMILES | inhibition |
| --- | --- |
| CC1CCc2nc3sc4c(c3c(N)c2C1)CCCC4 (configuration not stated) | 93.2% (active) |
| CC(C)CCN(C(=O)Nc1ccccc1)C(C)c1cccs1 (configuration not stated) | 42.2% (inactive) |
| CCCCCCC1CCC(C(=O)Nn2c(C)nc3ccccc3c2=O)CC1 (configuration not stated) | 49% (inactive) |
| CC1CCCCN1C(=S)Nc1ccc2nc3n(c(=O)c2c1)CCCCC3 (configuration not stated) | 40.4% (inactive) |
| CC(C)Oc1ccc(Cc2cnc(N)nc2N)cc1 | 48% (inactive) |
| COc1cccc(C(=O)N2CCCC(c3nc(-c4cccs4)no3)C2)c1 (configuration not stated) | 22.3% (inactive) |
| O=C(CSc1ncn[nH]1)NC12CC3CC(CC(C3)C1)C2 | 19.1% (inactive) |
| Cc1ccc(NC(=O)N2CCc3ccccc3C2)cc1 | 69.2% (active) |
| CNc1nc(SCc2ccccc2Cl)nc2c1CCCC2 | 97.2% (active) |
| CCOc1cc(/C=N/NC(=O)c2nn(C)cc2Br)ccc1OCc1ccccc1Cl | 26.2% (inactive) |
| CCOCCCn1c(=NC(C)=O)c(C(=O)OCC)cc2c(=O)n3ccccc3nc21 | 19.2% (inactive) |
| C/C(=C(\C#N)C(=O)NCc1ccccc1)N(C)C | 34.8% (inactive) |
| Oc1c(Br)cc(Br)cc1C=Nc1ccc2c(c1)OCO2 | 64.6% (active) |
| C1CCC(C(CC2CCCCN2)C2CCCCC2)CC1 (configuration not stated) | 39.9% (inactive) |
| O=C(Nc1ccc(-c2cn3ccccc3n2)cc1)c1ccco1 | 84% (active) |
| CCCCNC(=O)Nc1nnc(-c2ccc(Cl)cc2)o1 | 54.4% (active) |
| CCOC(=O)C1=C(O)c2ccccc2C(=O)/C1=C\c1ccc(C)cc1 | 24.1% (inactive) |
| O=C(N1CCN(c2ccccn2)CC1)C(Cl)(Cl)Cl | 63.7% (active) |
| CC(C)NC(=O)CCCOc1ccc(Cl)cc1Cl | 48.5% (inactive) |
| Cc1ccc(N/C=C/C(=O)C(C)(C)C)c(O)c1 | 34.2% (inactive) |
| Cc1ccccc1OCCCSc1nc2ccccc2[nH]1 | 75% (active) |
| Cc1cc(C)c([C@@H]2C[C@H]3CN(C4CCCC4)C(=O)[C@]34CCCN24)c(-n2cccn2)c1 | 36.2% (inactive) |
| Cc1cc(N2CCOCC2)ccc1/C=C\[N+](=O)[O-] | 56.6% (active) |
| CCOC(=O)C(=CNNc1ccsc1C(=O)OC)C(=O)OCC | 41% (inactive) |
